Assay results from the supplement of paper PMC8877412.
Where a name gives a salt, the structure may show the parent alone. ± gives the uncertainty stated by the source.

Tested on: NCC-PMP1-C1
Test: cell viability relative to DMSO control; higher = less growth inhibition
Details: 10 µM; 72 h
Description: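 NCC-PMP1-C1 pseudomyxoma peritonei cells were seeded in 384-well plates coated with Matrigel and MEF (1e4 cells). Viability was read after 72 h by CCK-8 and expressed as % of the DMSO control, mean ± SD of duplicates.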

Row | Compound | cell viability [%]
1 | COc1cc2c(Oc3ccc4[nH]c(C)cc4c3F)ncnc2cc1OCCCN1CCCC1 [Cediranib (AZD2171)] | 22.4 ± 14
2 | O=C(c1cc(Cc2n[nH]c(=O)c3ccccc23)ccc1F)N1CCN(C(=O)C2CC2)CC1 | 92.3 ± 8.4
3 | FC(F)(F)c1ccc(CNc2ccc(Cc3c[nH]c4ncc(Cl)cc34)cn2)cn1 [Pexidartinib (PLX3397)] | 63.2 ± 6
4 | NC(=O)NO [Hydroxyurea] | 136 ± 8.1
5 | Nc1nc(Cl)nc2c1ncn2[C@H]1C[C@H](O)[C@@H](CO)O1 [Cladribine] | 97.8 ± 1.1
6 | Cc1c2oc3c(C)ccc(C(=O)N[C@@H]4C(=O)N[C@H](C(C)C)C(=O)N5CCC[C@H]5C(=O)N(C)CC(=O)N(C)[C@@H](C(C)C)C(=O)O[C@@H]4C)c3nc-2c(C(=O)N[C@@H]2C(=O)N[C@H](C(C)C)C(=O)N3CCC[C@H]3C(=O)N(C)CC(=O)N(C)[C@@H](C(C)C)C(=O)O[C@@H]2C)c(N)c1=O [Actinomycin D] | 8.77 ± 0.95
7 | FC(F)(F)c1ccc(/C=C/c2nc(COc3ccc(CCCCn4ccnn4)cc3)co2)cc1 [Mubritinib (TAK 165)] | 171 ± 3.5
8 | Nc1nc(CC(=O)Nc2ccc(CCNC[C@H](O)c3ccccc3)cc2)cs1 [Mirabegron] | 101 ± 5.9
9 | C#Cc1cccc(Nc2ncnc3cc(OCCOC)c(OCCO)cc23)c1 | 49.1 ± 7.9
10 | NCC(=O)CCC(=O)O [5-Aminolevulinic acid HCl] | 102.7 ± 0.67
11 | S=C(NCc1ccc2c(c1)OCO2)N1CCN(c2ncnc3c2oc2ccccc23)CC1 [Amuvatinib (MP-470)] | 176.1 ± 0.89
